Assay [1] has as its target Proto-oncogene tyrosine-protein kinase receptor Ret (Homo sapiens) (UniProt P07949). The following applies: at 1 µM.
The target is the same in assay [2]. The following applies: at 10 µM.
Assay [3] addresses Macrophage-stimulating protein receptor (Homo sapiens) (UniProt Q04912). As to conditions: at 1 µM.
Assay [4] has the same target. As to conditions: at 10 µM.
Assay [5] has as its target Proto-oncogene tyrosine-protein kinase ROS (Homo sapiens) (UniProt P08922). As to conditions: at 1 µM.
Assay [6] shares this target. The following applies: at 10 µM.
Assay [7] deals with T1, Tyrosine-protein kinase receptor TYRO3 (Homo sapiens) (UniProt Q06418).
T1 sequence (whole entry): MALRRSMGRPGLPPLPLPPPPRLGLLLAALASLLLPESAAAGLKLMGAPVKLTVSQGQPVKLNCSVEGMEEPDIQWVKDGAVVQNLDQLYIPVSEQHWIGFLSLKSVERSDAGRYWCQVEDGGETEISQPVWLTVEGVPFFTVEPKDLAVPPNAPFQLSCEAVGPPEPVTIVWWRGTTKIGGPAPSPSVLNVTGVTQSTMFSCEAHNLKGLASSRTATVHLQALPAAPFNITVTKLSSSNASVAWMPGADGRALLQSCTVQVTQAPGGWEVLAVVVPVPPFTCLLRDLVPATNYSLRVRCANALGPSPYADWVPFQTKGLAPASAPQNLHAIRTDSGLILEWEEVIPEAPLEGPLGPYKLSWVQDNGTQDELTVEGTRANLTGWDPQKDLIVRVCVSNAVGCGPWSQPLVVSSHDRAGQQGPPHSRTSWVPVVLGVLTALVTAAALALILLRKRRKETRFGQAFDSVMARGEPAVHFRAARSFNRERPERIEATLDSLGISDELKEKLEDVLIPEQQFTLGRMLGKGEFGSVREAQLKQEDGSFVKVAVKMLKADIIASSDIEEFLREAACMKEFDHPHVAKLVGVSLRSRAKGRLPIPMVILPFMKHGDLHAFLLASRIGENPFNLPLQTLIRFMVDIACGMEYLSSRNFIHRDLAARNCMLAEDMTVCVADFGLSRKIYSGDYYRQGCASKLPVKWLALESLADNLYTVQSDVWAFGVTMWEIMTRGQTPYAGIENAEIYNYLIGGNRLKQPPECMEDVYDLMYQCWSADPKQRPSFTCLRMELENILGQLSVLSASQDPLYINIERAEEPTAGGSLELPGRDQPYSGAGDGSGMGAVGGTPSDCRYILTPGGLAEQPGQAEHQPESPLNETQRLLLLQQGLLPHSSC
The following applies: at 1 µM.

The target in assay [8] is T1, Tyrosine-protein kinase receptor TYRO3 (Homo sapiens). As to conditions: at 10 µM.
Assay [9] deals with Rho-associated protein kinase 2 (Homo sapiens) (UniProt O75116). The following applies: at 10 µM.

Chain of Proto-oncogene tyrosine-protein kinase receptor Ret (Homo sapiens) (P07949 whole entry): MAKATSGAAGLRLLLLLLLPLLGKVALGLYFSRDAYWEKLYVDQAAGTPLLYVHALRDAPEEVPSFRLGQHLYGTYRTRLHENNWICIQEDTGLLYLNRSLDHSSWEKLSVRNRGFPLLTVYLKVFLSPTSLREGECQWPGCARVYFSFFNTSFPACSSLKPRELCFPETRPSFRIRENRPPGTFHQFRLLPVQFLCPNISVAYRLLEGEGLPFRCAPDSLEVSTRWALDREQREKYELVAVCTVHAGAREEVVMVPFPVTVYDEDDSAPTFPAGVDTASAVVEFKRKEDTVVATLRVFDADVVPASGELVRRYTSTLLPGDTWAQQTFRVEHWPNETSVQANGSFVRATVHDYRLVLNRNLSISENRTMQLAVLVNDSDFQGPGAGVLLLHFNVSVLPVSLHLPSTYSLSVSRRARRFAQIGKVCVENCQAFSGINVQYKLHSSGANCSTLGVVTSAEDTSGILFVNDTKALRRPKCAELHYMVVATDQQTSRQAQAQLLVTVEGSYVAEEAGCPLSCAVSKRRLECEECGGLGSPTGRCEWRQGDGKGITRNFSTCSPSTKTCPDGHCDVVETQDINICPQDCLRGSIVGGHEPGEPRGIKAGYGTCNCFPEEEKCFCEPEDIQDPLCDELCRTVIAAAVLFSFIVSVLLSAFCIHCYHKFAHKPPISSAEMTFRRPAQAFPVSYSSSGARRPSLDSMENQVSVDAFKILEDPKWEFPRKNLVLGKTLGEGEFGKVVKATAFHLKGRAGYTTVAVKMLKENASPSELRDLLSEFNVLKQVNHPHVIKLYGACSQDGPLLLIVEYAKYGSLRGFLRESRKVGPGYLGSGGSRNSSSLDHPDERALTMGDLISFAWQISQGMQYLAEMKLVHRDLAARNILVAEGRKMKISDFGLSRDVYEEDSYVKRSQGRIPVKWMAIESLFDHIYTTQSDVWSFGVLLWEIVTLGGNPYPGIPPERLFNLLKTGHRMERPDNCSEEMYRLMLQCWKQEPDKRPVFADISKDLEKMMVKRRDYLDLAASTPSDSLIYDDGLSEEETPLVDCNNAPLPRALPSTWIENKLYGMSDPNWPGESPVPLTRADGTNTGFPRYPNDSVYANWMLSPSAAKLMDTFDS
Chain of Proto-oncogene tyrosine-protein kinase ROS (Homo sapiens) (P08922 whole entry): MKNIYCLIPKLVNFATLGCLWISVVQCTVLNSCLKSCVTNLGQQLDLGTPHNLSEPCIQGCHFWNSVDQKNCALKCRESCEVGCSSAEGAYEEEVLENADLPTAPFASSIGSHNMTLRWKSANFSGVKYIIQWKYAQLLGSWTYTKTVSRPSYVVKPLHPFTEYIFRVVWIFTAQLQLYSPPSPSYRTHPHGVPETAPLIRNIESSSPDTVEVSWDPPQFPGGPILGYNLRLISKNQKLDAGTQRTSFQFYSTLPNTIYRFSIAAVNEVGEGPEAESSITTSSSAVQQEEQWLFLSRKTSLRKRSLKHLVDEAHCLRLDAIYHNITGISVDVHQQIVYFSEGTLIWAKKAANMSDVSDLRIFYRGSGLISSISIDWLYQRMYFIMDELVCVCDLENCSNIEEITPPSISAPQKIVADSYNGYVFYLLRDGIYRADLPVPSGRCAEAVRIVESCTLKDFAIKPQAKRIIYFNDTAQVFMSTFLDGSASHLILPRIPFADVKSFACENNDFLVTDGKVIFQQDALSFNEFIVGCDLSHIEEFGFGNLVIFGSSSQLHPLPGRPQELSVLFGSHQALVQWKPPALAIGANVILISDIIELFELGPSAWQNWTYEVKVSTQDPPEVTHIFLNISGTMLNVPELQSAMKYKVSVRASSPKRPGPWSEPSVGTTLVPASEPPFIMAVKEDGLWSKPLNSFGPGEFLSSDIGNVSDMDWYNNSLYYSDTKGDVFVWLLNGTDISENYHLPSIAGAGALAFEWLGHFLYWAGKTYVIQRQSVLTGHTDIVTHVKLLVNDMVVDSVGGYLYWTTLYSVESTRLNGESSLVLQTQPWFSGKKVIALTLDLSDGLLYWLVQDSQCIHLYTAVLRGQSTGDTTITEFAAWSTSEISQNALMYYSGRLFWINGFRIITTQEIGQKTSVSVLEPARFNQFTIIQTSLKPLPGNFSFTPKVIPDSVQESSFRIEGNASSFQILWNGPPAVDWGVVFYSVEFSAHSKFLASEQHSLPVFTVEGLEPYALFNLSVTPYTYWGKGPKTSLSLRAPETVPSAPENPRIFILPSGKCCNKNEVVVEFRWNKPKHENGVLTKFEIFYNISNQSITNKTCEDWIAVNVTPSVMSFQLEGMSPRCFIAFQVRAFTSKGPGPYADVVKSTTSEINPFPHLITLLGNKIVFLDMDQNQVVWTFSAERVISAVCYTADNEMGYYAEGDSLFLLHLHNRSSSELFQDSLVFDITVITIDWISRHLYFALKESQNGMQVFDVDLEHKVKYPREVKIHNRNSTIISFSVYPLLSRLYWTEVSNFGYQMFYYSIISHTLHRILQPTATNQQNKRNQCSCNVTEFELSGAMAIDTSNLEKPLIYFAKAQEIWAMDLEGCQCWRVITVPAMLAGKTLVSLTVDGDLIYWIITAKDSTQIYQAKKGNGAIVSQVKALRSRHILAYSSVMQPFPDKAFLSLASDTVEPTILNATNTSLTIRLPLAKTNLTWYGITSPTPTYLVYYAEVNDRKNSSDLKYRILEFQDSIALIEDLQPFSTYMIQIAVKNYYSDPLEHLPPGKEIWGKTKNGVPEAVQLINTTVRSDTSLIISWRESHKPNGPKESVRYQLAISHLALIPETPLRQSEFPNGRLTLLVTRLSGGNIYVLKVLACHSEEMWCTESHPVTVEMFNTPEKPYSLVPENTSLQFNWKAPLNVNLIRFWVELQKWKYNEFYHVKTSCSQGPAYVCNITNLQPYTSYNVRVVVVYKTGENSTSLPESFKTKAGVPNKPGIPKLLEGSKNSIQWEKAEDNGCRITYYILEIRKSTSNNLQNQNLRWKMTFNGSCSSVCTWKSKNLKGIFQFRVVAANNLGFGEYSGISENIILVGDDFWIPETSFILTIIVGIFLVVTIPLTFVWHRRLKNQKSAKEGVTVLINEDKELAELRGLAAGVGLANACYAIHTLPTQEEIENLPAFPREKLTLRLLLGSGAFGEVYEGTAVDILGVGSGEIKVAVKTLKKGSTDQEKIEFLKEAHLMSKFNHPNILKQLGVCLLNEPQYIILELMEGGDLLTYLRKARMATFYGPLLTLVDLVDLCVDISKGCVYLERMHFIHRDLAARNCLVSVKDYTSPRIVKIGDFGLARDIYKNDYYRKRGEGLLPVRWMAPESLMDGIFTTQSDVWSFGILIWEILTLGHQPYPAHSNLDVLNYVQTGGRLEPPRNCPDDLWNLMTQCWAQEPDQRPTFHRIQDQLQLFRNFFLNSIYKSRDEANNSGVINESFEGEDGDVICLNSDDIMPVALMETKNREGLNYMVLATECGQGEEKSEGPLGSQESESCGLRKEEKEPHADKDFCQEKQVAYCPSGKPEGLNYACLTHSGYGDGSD
Chain of Macrophage-stimulating protein receptor (Homo sapiens) (Q04912 25-304 limits assumed): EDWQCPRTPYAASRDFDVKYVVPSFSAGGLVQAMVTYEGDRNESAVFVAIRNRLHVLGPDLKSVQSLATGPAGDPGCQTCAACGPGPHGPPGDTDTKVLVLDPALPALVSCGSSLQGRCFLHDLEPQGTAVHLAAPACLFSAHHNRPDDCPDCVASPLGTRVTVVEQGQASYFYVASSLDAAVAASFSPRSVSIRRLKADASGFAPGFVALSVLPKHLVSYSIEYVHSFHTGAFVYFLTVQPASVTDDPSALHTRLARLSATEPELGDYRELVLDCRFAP
Chain of Macrophage-stimulating protein receptor (Homo sapiens) (Q04912 310-1400 limits assumed): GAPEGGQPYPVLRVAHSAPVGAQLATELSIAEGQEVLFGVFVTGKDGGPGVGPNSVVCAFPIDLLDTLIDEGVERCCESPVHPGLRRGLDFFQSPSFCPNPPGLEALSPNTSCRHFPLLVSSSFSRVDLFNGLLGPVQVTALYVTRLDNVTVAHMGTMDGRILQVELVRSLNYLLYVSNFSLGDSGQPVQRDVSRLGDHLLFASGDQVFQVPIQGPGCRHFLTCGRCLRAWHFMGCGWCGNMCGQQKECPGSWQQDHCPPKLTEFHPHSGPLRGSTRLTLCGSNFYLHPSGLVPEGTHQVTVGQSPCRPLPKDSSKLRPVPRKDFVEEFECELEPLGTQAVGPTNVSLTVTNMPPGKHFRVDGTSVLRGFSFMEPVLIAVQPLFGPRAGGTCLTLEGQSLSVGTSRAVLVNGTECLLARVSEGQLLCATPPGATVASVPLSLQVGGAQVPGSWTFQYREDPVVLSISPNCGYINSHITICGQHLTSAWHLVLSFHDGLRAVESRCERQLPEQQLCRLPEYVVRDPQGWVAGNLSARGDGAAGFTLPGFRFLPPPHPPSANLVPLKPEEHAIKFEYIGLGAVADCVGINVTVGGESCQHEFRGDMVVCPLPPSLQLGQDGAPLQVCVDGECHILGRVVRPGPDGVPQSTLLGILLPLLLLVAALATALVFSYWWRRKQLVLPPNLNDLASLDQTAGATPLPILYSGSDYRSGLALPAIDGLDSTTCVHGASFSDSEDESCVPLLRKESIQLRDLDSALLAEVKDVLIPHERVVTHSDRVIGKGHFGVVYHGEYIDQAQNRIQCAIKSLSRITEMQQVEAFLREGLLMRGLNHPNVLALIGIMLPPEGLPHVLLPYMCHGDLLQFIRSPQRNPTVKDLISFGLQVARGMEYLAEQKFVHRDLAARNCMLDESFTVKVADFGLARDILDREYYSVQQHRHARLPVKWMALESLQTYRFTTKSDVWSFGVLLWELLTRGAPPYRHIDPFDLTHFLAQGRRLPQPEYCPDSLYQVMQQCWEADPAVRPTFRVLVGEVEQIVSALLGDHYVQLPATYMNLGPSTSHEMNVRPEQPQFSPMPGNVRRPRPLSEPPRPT

Take `O=C(O)/C=C/c1cc(Br)c(Br)c(Br)c1Br`: the residual activity in assay [1] was 103%; in assay [2], 103%; in assay [3], 56%; in assay [4], 43%; in assay [5], 108%; in assay [6], 97%. The residual activity in [7] amounted to 98%; in assay [8] it was 106%.
Regarding `COc1ccc(CNC(=O)Nc2ncc([N+](=O)[O-])s2)cc1`, the residual activity in assay [7] amounted to 106%; in assay [8], 108%.
For `COc1ccc(COc2ccc(Cc3cnc(N)nc3N)cc2OC)cc1`, the results for the residual activity in assay [9], in assay [4] and in [5] were 78%, 62% and 81%, respectively.
As for `COc1ccc(-c2cnc3c(-c4ccsc4)cnn3c2)cc1`, the residual activity in assay [1] came out at 89%; in assay [2] it was 99%; in [4], 87%; in [7] it was 95%; in [8], 93%.
For `O=C(Nc1ccc(Cl)cc1)c1ccccc1NCc1ccncc1`, the results for the residual activity in assay [1] and in assay [2] were 53% and 6%, respectively.
On to `O=C1Nc2ccccc2/C1=C\c1c(Cl)[nH]c2ccccc12`, for which the residual activity in assay [9] worked out at 81%; in assay [3], 86%; in [8] it was 67%.

Source of the values: ChEMBL document CHEMBL2218924, “A broad activity screen in support of a chemogenomic map for kinase signalling research and drug discovery” (Biochem J, 2013).
